Assay results published in PubChem BioAssay AID1211 (NMMLSC, 2008).
Calls of active or inactive are those of the source. The rule behind the calls is not given here.

Target: Estrogen receptor (Homo sapiens) (UniProt P03372)
Test: ERalpha ligand binders by competition, primary screen, cell-based, Cos7 ERalpha-GFP, flow cytometry (AID 1211);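 note: 0% = DMSO vehicle wells and 100% = no E2-Alexa633 signal left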
Settings: fluorescent ligand competition, at 10 µM, stronger effect = higher value

Chain of Estrogen receptor (Homo sapiens) (P03372 whole entry, looked up): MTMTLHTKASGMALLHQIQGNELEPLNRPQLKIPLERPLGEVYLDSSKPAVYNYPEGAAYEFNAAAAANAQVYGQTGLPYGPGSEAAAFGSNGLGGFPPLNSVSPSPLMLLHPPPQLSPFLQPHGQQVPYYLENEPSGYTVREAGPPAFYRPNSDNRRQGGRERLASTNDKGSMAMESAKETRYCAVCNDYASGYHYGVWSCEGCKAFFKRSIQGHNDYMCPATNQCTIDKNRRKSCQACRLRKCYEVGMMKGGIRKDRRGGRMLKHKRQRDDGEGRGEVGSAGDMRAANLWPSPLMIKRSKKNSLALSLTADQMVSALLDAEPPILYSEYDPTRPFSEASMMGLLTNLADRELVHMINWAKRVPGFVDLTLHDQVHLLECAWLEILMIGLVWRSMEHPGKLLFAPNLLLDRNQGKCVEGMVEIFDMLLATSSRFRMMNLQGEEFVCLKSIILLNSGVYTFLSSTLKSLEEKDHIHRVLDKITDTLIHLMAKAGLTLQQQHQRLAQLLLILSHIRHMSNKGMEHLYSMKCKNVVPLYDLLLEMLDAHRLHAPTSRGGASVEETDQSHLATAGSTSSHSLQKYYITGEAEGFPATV

SMILES | inhibition of ligand binding
COc1ccc(CC2NCCc3cc(OC)c(OC)cc32)cc1OC (stereo not drawn) | 7% (inactive)
CC1(C)CC(CCNCc2ccc3c(c2)OCO3)(Cc2ccccc2)CCO1 (stereo not drawn) | 0% (inactive)
COc1ccc(C2(CN)CCCC2)cc1 | 21% (inactive)
N=c1c[n+](CCc2ccc(O)cc2)[n-]o1 | 7% (inactive)
C[C@H]1CCC[C@@H](O)CCC/C=C/c2cc(O)cc(O)c2C(=O)O1 | 67% (active)
O=C(O)c1cccc2c1NC(c1cccc([N+](=O)[O-])c1)C1CC(Sc3ccccc3[N+](=O)[O-])C(Cl)C21 (stereo not drawn) | 62% (inactive)
CC(=O)c1ccc2c(c1)C1C(Cl)C(Sc3ccccc3[N+](=O)[O-])CC1C(c1ccccc1)N2 (stereo not drawn) | 69% (active)
COc1ccc(Cn2c(N)c(C(=O)NCc3ccco3)c3nc4ccccc4nc32)cc1 | 26% (inactive)
CCNCC1(c2ccc(OC)c(OC)c2)CCCC1 | 17% (inactive)
COc1ccc2[nH]cc(CCN=C(N)N)c2c1 | 1% (inactive)
Cc1ccc2c(c1Cl)NC(C(=O)O)C1CC(Sc3ccccc3[N+](=O)[O-])C(Cl)C21 (stereo not drawn) | 0% (inactive)
O=C1C2CCN(CC2)C1Cc1ccc(O)cc1 (stereo not drawn) | 0% (inactive)
COc1ccc(C2(CN)CCCC2)cc1OC | 2% (inactive)
COc1cc2c(cc1OC)CC(C)(C)NC2 | 3% (inactive)
Cc1ccc(S(=O)(=O)Cc2ccc(C(=O)N3CCC4(CC3)OCCO4)o2)cc1 | 31% (inactive)
O=C(O)c1ccc2c(c1)C1C(Cl)C(Sc3ccccc3[N+](=O)[O-])CC1C(c1cccc([N+](=O)[O-])c1)N2 (stereo not drawn) | 0% (inactive)
O=C(O)c1cccc2c1NC(C(=O)O)C1CC(Sc3ccccc3[N+](=O)[O-])C(Cl)C21 (stereo not drawn) | 0% (inactive)
CC(=O)c1ccc2c(c1)C1C(Cl)C(Sc3ccccc3[N+](=O)[O-])CC1C(C(=O)O)N2 (stereo not drawn) | 0% (inactive)
CC(=O)c1ccc2c(c1)C1C(Cl)C(Sc3ccccc3[N+](=O)[O-])CC1C(c1ccccc1[N+](=O)[O-])N2 (stereo not drawn) | 79% (active)
CCOc1ccccc1N1C(=O)NC(=O)C(CCc2ccncc2)(CCc2ccncc2)C1=O | 59% (inactive)
NC(=O)c1ccc(N=Nc2c(O)[nH]c(=O)[nH]c2=O)cc1 | 28% (inactive)

Same assay, conditions: fluorescent ligand competition, binding inhibition, at 0.1 µM, stronger effect = higher value

SMILES | inhibition of ligand binding
C[C@H]1CCC[C@@H](O)CCC/C=C/c2cc(O)cc(O)c2C(=O)O1 | 74%
COc1ccc(Cn2c(N)c(C(=O)NCc3ccco3)c3nc4ccccc4nc32)cc1 | 45%
Cc1ccc(S(=O)(=O)Cc2ccc(C(=O)N3CCC4(CC3)OCCO4)o2)cc1 | 24%
O=C(O)c1cccc2c1NC(C(=O)O)C1CC(Sc3ccccc3[N+](=O)[O-])C(Cl)C21 (stereo not drawn) | 1%
CC(=O)c1ccc2c(c1)C1C(Cl)C(Sc3ccccc3[N+](=O)[O-])CC1C(c1ccccc1[N+](=O)[O-])N2 (stereo not drawn) | 38%
CCOc1ccccc1N1C(=O)NC(=O)C(CCc2ccncc2)(CCc2ccncc2)C1=O | 24%
NC(=O)c1ccc(N=Nc2c(O)[nH]c(=O)[nH]c2=O)cc1 | 14%
